Test results reported in PubChem BioAssay (NCI).
Compounds without any hit were thinned out: in the full panel of roughly 83,000, 20% have a hit.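 A percent growth of 40 corresponds to 60% growth inhibition; 0 means no net growth; -100 means all cells died. Active threshold: below 10.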 A number with no mark means an inactive call. Activity calls are given as the source filed them.

Assays:
Assay in all cases: NCI-60 one-dose screen, 48 h (100 = growth as untreated, 0 = no growth, -100 = all killed)
HCT-15 colon = conditions: 10 µM unless noted
HT29 colon = conditions: 10 µM unless noted
SNB-19 CNS = conditions: 10 µM unless noted
U251 CNS = conditions: 10 µM unless noted
PC-3 prostate = conditions: 10 µM unless noted
SK-MEL-5 melanoma = conditions: 10 µM unless noted
UACC-62 melanoma = conditions: 10 µM unless noted
LOX IMVI melanoma = conditions: 10 µM
SK-MEL-28 melanoma = conditions: 10 µM unless noted

SMILES	growth (HCT-15 colon)	growth (HT29 colon)	growth (SNB-19 CNS)	growth (U251 CNS)	growth (PC-3 prostate)	growth (SK-MEL-5 melanoma)	growth (UACC-62 melanoma)	growth (LOX IMVI melanoma)	growth (SK-MEL-28 melanoma)
CCCCSc1nc(Nc2ccc(S(N)(=O)=O)cc2)c(C#N)c(-c2ccc(Cl)cc2)n1	-8.65% (active)	8.86% (active)	45.5%	-55.7% (active)	55.8%	59.6%	48.4%	-99.9% (active)	63%
COc1ccc(-c2nc3cc(C)ccc3n2CC(=O)N=Nc2c(O)[nH]c3ccc(Cl)cc23)cc1	-71.2% (active)	-71.1% (active)	31.4%	-73.9% (active)	9.75% (active)	-36.2% (active)	-52.3% (active)	-93.4% (active)	-67.6% (active)
Cc1ccc2c(c1)nc(-c1ccccc1)n2CC(=O)N=Nc1c(O)[nH]c2ccc(Br)cc12	-79.9% (active)	-67.6% (active)	-30.8% (active)	-74.3% (active)	-78% (active)	-57.3% (active)	-87.4% (active)	-93.6% (active)	-88.3% (active)
COc1ccc2[nH]c(O)c(N=NC(=O)Cn3c(-c4ccccc4)nc4cc(C)ccc43)c2c1	3.08% (active)	-1.1% (active)	59.2%	32.4%	21.5%	-23.8% (active)	6.74% (active)	–	-23.6% (active)
O=C1/C(=C/C2=Cc3ccccc3OC2)SC(=S)N1c1ccccc1F	107%	110%	98.2%	102%	95.7%	105%	88.4%	101%	105%
C=C1CC[C@@H]2[C@]3(C)COC(c4cn[nH]c4-c4cccc(Br)c4)O[C@@H]3CC[C@@]2(C)[C@@H]1C/C=C1/C(=O)OCC1O (stereo not given in full)	-67.5% (active)	1.52% (active)	-87.9% (active)	-90.9% (active)	-47.9% (active)	-99.6% (active)	-83.2% (active)	–	-76.7% (active)
Cn1cc(-c2cc3nc(-c4cn(C)c5ncc(Br)cc45)cc(N)n3n2)c2cc(Cl)ccc21	-77.6% (active)	-89.2% (active)	-74.2% (active)	-67.9% (active)	-62.5% (active)	-77.1% (active)	-96% (active)	-95.1% (active)	-90.7% (active)
COc1c(F)ccc(C(=O)Nc2ccc3nc(NC(=O)C4CCCN(S(=O)(=O)c5cccc(C(F)(F)F)c5)C4)sc3c2)c1F (stereo not given)	69.1%	83.2%	72.6%	69.8%	50.3%	89.3%	83.3%	86.5%	98.2%
CC12CC[C@@H]3[C@]4(C)COC(c5cn[nH]c5-c5cccc(Br)c5)O[C@@H]4CC[C@@]3(C)[C@@H]1CC(C1=CCOC1=O)O2 (stereo not given in full)	23.3%	23.2%	51.2%	32.1%	12.9%	3.56% (active)	20.9%	–	34%
Cc1sc2c(c1C)C(c1ccc(Cl)cc1)=N[C@@H](CC(=O)NCCCCCNC(=O)COc1ccc(C3CCC(=O)NC3=O)cc1)c1nnc(C)n1-2 (stereo not given in full)	33%	13%	–	45.2%	11.3%	-13.4% (active)	3.07% (active)	11.3%	48.3%
C=C1CC[C@@H]2[C@]3(C)COC(c4ccco4)O[C@@H]3CC[C@@]2(C)[C@@H]1C/C=C1/C(=O)OCC1OC(C)=O (stereo not given in full)	-59% (active)	-46% (active)	75.9%	8.15% (active)	18.8%	43.9%	34.5%	-100% (active)	59.6%
CCCSc1nc(Nc2ccc(S(N)(=O)=O)cc2)c(C#N)c(-c2cc(OC)c(OC)c(OC)c2)n1	15.3%	16.6%	43.8%	27.4%	12.6%	6.41% (active)	21%	5.09% (active)	35.8%
C=C1CCC2C3(C)COC(c4cccs4)OC3CCC2(C)C1CC(Sc1ccccc1)C1=CCOC1=O (stereo not given)	44.3%	69.4%	95.4%	69.1%	53.5%	89.2%	71.7%	-77.9% (active)	99.4%
CC12CC[C@@H]3[C@]4(C)COC(c5cn[nH]c5-c5cccc(Cl)c5)O[C@@H]4CC[C@@]3(C)[C@@H]1CC(C1=CCOC1=O)O2 (stereo not given in full)	35.1%	28%	56.8%	38.6%	12.6%	8.92% (active)	26.9%	40.3%	36.3%
Cn1cc(NC(=O)c2cc(NC(=O)c3ccc(/C=C/c4ccccc4)cc3)cn2C)cc1C(=O)NCCCN1CCOCC1	7.6% (active)	-88.5% (active)	70.4%	-69.2% (active)	38.1%	-70% (active)	-89% (active)	–	32.5%
C=C1CC[C@@H]2[C@]3(C)COC(c4cn[nH]c4-c4ccc(F)cc4)O[C@@H]3CC[C@@]2(C)[C@@H]1C/C=C1/C(=O)OCC1O (stereo not given in full)	-56.8% (active)	-2.38% (active)	21.6%	-83.2% (active)	8.84% (active)	-79% (active)	-73.7% (active)	-100% (active)	-75.6% (active)
COc1c(F)ccc(C(=O)Nc2ccc3nc(NC(=O)C4CCCN(S(=O)(=O)c5ccc(Br)c(F)c5)C4)sc3c2)c1F (stereo not given)	73.6%	78.2%	81.9%	69.8%	62.6%	85.7%	72%	78.9%	99.6%
C=C1CCC2C3(C)COC(c4ccccc4)OC3CCC2(C)C1CC(Sc1ccccc1)C1=CCOC1=O (stereo not given)	5.46% (active)	13.8%	85.5%	17.5%	29.3%	55.2%	39.5%	-98% (active)	82.5%
CC1=C(C#N)C2=NNCC(c3ccccc3)=NN2C(c2ccccc2)=C1	104%	114%	97.3%	96.2%	106%	106%	96%	–	109%
C=C1CC[C@@H]2[C@]3(C)COC(c4ccccc4)O[C@@H]3CC[C@@]2(C)[C@@H]1C/C=C1/C(=O)OCC1OC(C)=O (stereo not given in full)	-87.3% (active)	-93.1% (active)	55.5%	-89.9% (active)	-41.4% (active)	-45.1% (active)	-82.7% (active)	–	-86.9% (active)
NS(=O)(=O)c1ccc(CCNC(=O)CSc2ccc(-c3ccc(Br)cc3)nn2)cc1	97.4%	82.6%	61.5%	76%	74%	28.4%	66.8%	59.8%	78.1%
O=C(N1c2ccccc2Sc2ccccc21)n1ccc2cccnc21	40.2%	60.7%	74.3%	51.3%	39.8%	45.9%	47.5%	–	76.9%
CCOC(=O)c1ccc(Nc2nc(NN)nc(-c3ccc(F)cc3)c2C#N)cc1	109%	97.6%	100%	115%	103%	102%	91.3%	112%	109%
COc1cccc(/C=C/c2nc3ccccc3c(=O)n2CC(=O)Nc2ccc(Cl)cc2)c1	88.3%	64.4%	–	27.8%	76.3%	101%	95.1%	39.8%	99.2%
O=c1[nH]c(=O)c2c(-c3cc4ccccc4oc3=O)ccnc2[nH]1	81.4%	102%	75.5%	19.5%	85.4%	89%	82.7%	–	115%
